According to PubChem BioAssay AID1441 (NMMLSC, 2008):
About 830 (0.38%) of roughly 220,000 compounds were called active. The full list was thinned out, with actives kept by preference. A number with no mark means an inactive call. How the calls were made is not given here.

Biological target: Regulator of G-protein signaling 16 (Homo sapiens) + Guanine nucleotide-binding protein G(o) subunit alpha (Homo sapiens) (UniProt O15492+P09471)
Assay: RGS16-Galphao interaction inhibitors and enhancers – biochemical, human proteins, multiplexed bead flow cytometry, primary screen (AID 1441);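 further: Galphao activated by GDP with aluminum fluoride before binding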
Conditions: bead-based flow cytometry RGS16-Galphao binding, fluorescence; at 10 µM; actives lie on both sides

Sequence of Regulator of G-protein signaling 16 (Homo sapiens) + Guanine nucleotide-binding protein G(o) subunit alpha (Homo sapiens) (O15492 whole entry, looked up): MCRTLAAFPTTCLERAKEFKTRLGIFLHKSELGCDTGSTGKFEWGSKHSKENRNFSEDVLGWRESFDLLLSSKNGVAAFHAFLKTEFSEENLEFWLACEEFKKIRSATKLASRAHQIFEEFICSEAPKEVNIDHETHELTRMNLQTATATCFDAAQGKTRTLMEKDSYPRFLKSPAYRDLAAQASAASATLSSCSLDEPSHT
Sequence of Regulator of G-protein signaling 16 (Homo sapiens) + Guanine nucleotide-binding protein G(o) subunit alpha (Homo sapiens) (P09471 whole entry, looked up): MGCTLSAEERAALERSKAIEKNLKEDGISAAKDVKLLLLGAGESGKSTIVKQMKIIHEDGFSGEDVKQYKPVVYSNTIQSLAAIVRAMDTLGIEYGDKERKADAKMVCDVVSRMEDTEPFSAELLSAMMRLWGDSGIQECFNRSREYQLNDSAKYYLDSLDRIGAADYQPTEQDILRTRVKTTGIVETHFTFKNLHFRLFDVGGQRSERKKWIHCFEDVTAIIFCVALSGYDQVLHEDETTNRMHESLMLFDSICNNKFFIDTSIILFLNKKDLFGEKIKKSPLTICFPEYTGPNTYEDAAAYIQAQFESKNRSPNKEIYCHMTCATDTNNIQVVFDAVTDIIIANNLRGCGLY

Row | Compound | binding response (% of control)
1 | CCOC(=O)c1c(-c2ccccc2)oc2ccc(OC(=O)N(C)C)cc12 | 116%
2 | O=[N+]([O-])c1ccc(C2C3C(c4ccccc4)=NC4(CCCCC4)N32)cc1 (stereo not given) | 100%
3 | COc1ccc(CN2C(=O)NC(=O)/C(=C\c3ccc(OC)c(OC)c3OC)C2=O)cc1 | 97.6%
4 | CCOC(=O)C1(Cc2ccc(Cl)cc2)CCN(C(C)CCn2cccn2)CC1 (stereo not given) | 102%
5 | CC(C)N(CC#CCC1(O)c2ccccc2-c2ccccc21)C(C)C | 180% [activator] (active)
